Experimental data: PubChem BioAssay

Target: Fibroblast growth factor 10 (Homo sapiens) (UniProt O15520)
Experiment: compounds binding fibroblast growth factor 10 – biochemical, small-molecule microarray, 635 nm fluorescence, primary screen (AID 1102)
Details: FGF10 binding, fluorescence 635 nm, higher = more signal

Chain of Fibroblast growth factor 10 (Homo sapiens) (O15520 whole entry, looked up): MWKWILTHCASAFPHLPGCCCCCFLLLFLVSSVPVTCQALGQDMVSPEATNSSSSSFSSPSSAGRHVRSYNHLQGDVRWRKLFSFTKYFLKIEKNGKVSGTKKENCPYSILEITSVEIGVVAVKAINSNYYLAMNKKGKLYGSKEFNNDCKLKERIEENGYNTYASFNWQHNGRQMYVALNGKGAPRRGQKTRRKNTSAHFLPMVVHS

Point of comparison: `CC(C)=CCCC(C)=CC(O)C1C=CC2C(=O)N(c3ccccc3)C(=O)C2N1Nc1ccc(C(C)C)cc1` (stereo not given), composite z-score 0.691. Against it:
- CCOC(=O)C[C@H]1[C@H](OC(=O)c2ccc(-c3ccccc3)cc2)[C@@H](NC(=O)c2ccccc2)c2cc(OCCCO)ccc2N1C(=O)c1ccc2ccccc2n1 — lower, 0.47
- O=c1cccc(-c2ccccc2Cl)o1 — lower, 0.425
- C=CCC(OC(C)=O)[C@@H]1[C@@H](N(Cc2cc3ccccc3o2)C(=O)Cc2ccc(OC)cc2)c2cc(OCCCO)ccc2N1C(=O)c1ccc2ccccc2c1 (stereo not given in full) — lower, -0.0205
- CS(=O)(=O)CCOC(=O)C1=CC(CCCO)=CC(c2ccc(CN3CCCC3)cc2)N(Cc2cccc(OC(F)(F)F)c2)C=C1C(=O)OCCS(C)(=O)=O (stereo not given) — higher, 1.19
- O=C1[C@@]23C=C(Br)[C@H](C[C@@H]2COC3)[C@]12CO2 — lower, -0.573
- O=C(CS)NCCCCCNC(=O)[C@H]1C[C@H]2C(=O)NCC(=O)N2[C@H]1c1ccc(O)cc1 — lower, -1.04
- CC(c1ccccc1)C(O)C1C=CC2C(=O)N(c3ccccc3)C(=O)C2N1Nc1ccccc1 (stereo not given) — higher, 1.4
- COC(=O)c1c(CC[C@@H](CO)NC(=O)NCCc2c[nH]c3ccccc23)oc(C(=O)Cc2ccccc2)c1C(=O)OC — lower, 0.48
- O=C(O)[C@H]1C[C@H]2C(=O)N3CCC[C@H]3C(=O)N2[C@H]1c1ccc(O)cc1 — lower, -1.41
- Cc1c(NC(=O)/C(C#N)=C/c2cccc([N+](=O)[O-])c2)c(=O)n(-c2ccccc2)n1C — lower, 0.455
- CCOC(=O)C1=CCC(c2ccc(F)cc2)N(S(=O)(=O)c2ccc(C)cc2)C1 (stereo not given) — lower, -0.0564
- COC(=O)C(CC#Cc1ccc2c(c1)[C@]1(C(=O)N2)[C@H](c2ccc(O)cc2)N2[C@H](c3ccccc3)[C@H](c3ccccc3)OC(=O)[C@H]2[C@@H]1C(=O)N1CCN(c2ncccn2)CC1)C(=O)OC — lower, 0.621
- O=C1O[C@H](c2ccccc2)[C@H](c2ccccc2)N2[C@H]1[C@@H](C(=O)NC[C@H](O)c1ccccc1)[C@]1(C(=O)Nc3ccccc31)[C@H]2c1ccc(O)cc1 — higher, 1.3
- COCCOC(=O)N1C(=O)[C@@]2(c3cc(C#Cc4ccc(OC)cc4)ccc31)[C@H](c1ccc(O)cc1)N1[C@H](c3ccccc3)[C@H](c3ccccc3)OC(=O)[C@H]1[C@@H]2C(=O)Nc1nc2ccccc2s1 — higher, 1.22
- O=C(O)[C@H](Cc1ccccc1)n1cc(-c2ccccc2)nn1 — lower, 0.467
- COC(=O)C(CC#Cc1ccc2c(c1)[C@]1(C(=O)N2)[C@H](c2ccccc2OCCO)N2[C@H](c3ccccc3)[C@H](c3ccccc3)OC(=O)[C@H]2[C@@H]1C(N)=O)C(=O)OC — lower, 0.376
- [N-]=[N+]=Nc1ccccc1C[C@]1(C(=O)NCC(O)CO)N=C(c2ccc(OCCCO)cc2)O[C@H]1c1ccccc1 (stereo not given in full) — higher, 0.786
- Cc1ccc([C@H]2C(C(=O)O)=CCN2S(=O)(=O)c2ccc(C)cc2)cc1 — lower, 0.214
- [N-]=[N+]=Nc1ccccc1C[C@]1(C(=O)NCc2ccccc2)N=C(c2ccc(OCCCO)cc2)O[C@H]1c1ccccc1N=[N+]=[N-] — higher, 1.31
- CC(=O)NCCCC[C@@H]1NC(=O)[C@H]2C[C@@H](C(=O)O)[C@@H](c3ccc(O)cc3)N2C1=O — higher, 1.32
- COCCOC(=O)N1C(=O)[C@@]2(c3cc(C#CC4(O)CCCCCC4)ccc31)[C@H](C(=O)Nc1nc3ccccc3s1)[C@H]1C(=O)O[C@H](c3ccccc3)[C@H](c3ccccc3)N1[C@@H]2c1ccccc1OCCO — higher, 1.3
- COCC(=C=CC[C@H](O)c1cccc(OCCO)c1)C[C@H](O)c1cc(Cl)cc(Cl)c1O — higher, 1.55
- [N-]=[N+]=Nc1ccccc1[C@H]1OC(c2ccc(OCCCO)cc2)=N[C@@]1(Cc1ccccc1)C(=O)N1CCOCC1 — higher, 1.31
- CCCCC(O)C1C=CC2C(=O)N(C)C(=O)C2N1N1CCCCC1 (stereo not given) — lower, 0.546
- COc1ccc(NC(=O)O[C@H]2[C@H](OC(=O)c3cc4ccccc4[nH]3)[C@@H](OC(=O)c3cc4ccccc4[nH]3)[C@@H](OC)O[C@@H]2CO)cc1 — lower, 0.523
- CN1C(=O)C2C=CC(C(O)c3c(F)cccc3Cl)N(NC(=O)OC(C)(C)C)C2C1=O (stereo not given) — lower, 0.458
- O=C(CS)NCCCCCNC(=O)[C@@H]1C[C@@H]2C(=O)NCC(=O)N2[C@@H]1c1ccc(O)cc1 — lower, 0.528
- COc1ccccc1CN1C(=O)c2ccccc2[C@@]2(Cc3ccccc3N(CCCN(C)C)C2=O)[C@@H]1c1ccc(CO)cc1 — lower, 0.165
- [N-]=[N+]=NCc1ccccc1C[C@@]1(C(=O)NCC(O)CO)N=C(c2ccc(OCCCO)cc2)O[C@@H]1c1ccccc1 (stereo not given in full) — lower, -0.181
